In the supplement of paper PMC12067093, “Discovery and optimisation of a covalent ligand for TRIM25 and its application to targeted protein ubiquitination” (Chemical Science, 2025):
About 21,000 targets were measured; listed, in parts, are those with the largest changes and a random draw of the rest.

Compound: Cc1cc(ccc1-c1ccccc1)C(=O)N1CCCN(CC1)C(=O)CCl [compound 10]
Assay: probe-labelled cysteine peptide fold change vs DMSO (competition) (log2 fold change); higher = less target engagement (more negative = stronger competition)
Settings: 50 µM; THP-1; incubation time: 4 h
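Also: competitive profiling in live THP-1 cells: cysteine peptides tagged with an iodoacetamide desthiobiotin (IA-DTB) probe, intensity after compound treatment relative to DMSO-treated cells.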

Sequence of UniProt P13716 (P13716 whole entry, looked up): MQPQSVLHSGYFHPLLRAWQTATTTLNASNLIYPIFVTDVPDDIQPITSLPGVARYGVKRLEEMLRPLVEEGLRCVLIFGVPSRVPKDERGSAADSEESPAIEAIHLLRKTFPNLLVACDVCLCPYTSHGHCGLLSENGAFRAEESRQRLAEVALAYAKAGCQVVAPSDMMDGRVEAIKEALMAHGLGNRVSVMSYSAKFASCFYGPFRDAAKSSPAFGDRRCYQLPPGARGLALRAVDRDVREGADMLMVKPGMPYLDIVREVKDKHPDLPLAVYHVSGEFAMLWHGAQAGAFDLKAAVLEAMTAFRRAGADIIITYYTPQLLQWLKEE
Sequence of UniProt P25705 (P25705 whole entry, looked up): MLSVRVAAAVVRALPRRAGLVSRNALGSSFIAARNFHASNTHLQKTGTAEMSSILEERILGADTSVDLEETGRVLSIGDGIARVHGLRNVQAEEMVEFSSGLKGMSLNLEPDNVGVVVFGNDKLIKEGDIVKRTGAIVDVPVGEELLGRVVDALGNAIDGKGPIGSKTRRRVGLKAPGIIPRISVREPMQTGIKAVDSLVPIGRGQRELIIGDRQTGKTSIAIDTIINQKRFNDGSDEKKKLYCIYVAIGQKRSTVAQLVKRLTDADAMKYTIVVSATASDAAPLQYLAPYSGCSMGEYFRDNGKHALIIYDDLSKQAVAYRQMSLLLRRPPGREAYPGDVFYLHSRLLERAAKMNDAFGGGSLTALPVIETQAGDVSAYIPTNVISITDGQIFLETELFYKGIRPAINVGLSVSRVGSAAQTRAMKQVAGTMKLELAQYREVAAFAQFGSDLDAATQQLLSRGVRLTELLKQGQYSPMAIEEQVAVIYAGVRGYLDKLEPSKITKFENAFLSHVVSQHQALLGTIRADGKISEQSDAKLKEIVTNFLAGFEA
Sequence of UniProt Q9Y6D6 (Q9Y6D6 whole entry, looked up): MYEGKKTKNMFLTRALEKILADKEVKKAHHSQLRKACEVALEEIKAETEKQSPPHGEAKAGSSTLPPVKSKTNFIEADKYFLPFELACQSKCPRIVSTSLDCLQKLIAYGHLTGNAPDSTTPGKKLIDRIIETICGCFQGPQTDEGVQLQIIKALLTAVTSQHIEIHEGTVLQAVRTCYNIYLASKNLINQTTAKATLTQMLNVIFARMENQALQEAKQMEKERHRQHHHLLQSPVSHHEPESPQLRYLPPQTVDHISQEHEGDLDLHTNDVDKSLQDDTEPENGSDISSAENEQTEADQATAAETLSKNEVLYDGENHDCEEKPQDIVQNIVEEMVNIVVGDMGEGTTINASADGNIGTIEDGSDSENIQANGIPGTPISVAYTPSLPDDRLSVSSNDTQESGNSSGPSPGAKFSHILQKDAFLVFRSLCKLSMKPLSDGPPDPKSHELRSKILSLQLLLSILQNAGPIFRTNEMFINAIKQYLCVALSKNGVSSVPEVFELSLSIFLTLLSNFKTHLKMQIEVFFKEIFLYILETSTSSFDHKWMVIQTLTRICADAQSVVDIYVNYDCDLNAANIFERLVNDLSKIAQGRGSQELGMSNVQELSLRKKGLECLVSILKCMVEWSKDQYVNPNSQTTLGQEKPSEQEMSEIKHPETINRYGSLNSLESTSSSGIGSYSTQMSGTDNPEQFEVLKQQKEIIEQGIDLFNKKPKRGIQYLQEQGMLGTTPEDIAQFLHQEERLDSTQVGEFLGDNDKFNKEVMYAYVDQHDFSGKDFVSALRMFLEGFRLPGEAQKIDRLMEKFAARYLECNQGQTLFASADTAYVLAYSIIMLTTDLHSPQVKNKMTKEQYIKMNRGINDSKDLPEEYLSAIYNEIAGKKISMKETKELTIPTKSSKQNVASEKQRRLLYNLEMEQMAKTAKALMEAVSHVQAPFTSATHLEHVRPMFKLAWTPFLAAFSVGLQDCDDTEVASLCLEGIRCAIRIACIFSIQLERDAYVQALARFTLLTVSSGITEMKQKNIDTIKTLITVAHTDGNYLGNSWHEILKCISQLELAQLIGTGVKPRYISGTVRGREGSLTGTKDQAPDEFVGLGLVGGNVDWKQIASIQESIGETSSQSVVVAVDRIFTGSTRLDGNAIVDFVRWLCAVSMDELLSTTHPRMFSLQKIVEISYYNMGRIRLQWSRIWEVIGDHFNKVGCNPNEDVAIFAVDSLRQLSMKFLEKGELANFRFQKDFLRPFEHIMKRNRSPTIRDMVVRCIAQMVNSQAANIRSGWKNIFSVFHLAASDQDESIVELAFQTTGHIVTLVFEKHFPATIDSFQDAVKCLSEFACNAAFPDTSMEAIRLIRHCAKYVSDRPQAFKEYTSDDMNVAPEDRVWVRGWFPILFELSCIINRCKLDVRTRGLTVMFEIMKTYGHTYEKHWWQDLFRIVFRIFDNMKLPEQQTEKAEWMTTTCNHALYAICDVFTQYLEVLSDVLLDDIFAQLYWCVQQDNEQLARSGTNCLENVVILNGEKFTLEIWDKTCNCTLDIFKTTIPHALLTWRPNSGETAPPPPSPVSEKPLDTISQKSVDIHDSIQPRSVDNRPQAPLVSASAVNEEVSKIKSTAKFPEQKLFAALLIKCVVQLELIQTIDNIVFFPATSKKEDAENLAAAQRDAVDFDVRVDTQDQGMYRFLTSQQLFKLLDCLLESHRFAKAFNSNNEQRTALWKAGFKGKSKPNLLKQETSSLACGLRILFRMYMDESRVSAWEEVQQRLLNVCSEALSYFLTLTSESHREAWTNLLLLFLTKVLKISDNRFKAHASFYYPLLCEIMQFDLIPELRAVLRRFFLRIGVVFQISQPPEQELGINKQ
Sequence of UniProt P51648 (P51648 whole entry, looked up): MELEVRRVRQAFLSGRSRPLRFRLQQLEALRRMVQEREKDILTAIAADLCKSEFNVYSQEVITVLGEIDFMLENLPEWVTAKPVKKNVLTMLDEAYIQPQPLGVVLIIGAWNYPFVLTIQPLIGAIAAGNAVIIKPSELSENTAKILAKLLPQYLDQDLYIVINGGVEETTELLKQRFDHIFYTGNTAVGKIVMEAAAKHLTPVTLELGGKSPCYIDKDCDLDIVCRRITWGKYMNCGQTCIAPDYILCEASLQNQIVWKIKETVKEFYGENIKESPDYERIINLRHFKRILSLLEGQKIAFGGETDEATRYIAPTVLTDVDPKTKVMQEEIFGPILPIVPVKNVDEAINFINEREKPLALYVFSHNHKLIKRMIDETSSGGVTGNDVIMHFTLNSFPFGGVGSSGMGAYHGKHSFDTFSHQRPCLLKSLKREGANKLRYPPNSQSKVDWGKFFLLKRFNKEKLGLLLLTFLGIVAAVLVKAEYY
Sequence of UniProt P30837 (P30837 whole entry, looked up): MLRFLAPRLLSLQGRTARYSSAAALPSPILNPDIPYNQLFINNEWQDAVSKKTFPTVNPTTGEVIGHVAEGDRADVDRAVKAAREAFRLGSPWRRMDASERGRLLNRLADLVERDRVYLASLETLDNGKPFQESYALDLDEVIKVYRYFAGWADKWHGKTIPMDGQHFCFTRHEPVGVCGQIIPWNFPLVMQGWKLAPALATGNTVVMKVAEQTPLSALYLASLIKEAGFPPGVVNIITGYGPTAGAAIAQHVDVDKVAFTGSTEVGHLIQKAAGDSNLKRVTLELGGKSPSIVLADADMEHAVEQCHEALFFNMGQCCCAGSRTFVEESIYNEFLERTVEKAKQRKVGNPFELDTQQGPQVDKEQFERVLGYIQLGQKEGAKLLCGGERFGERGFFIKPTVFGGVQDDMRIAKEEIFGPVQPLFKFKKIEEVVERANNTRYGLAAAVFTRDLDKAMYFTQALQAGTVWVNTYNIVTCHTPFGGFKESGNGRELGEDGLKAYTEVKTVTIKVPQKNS
Sequence of UniProt P04075 (P04075 whole entry, looked up): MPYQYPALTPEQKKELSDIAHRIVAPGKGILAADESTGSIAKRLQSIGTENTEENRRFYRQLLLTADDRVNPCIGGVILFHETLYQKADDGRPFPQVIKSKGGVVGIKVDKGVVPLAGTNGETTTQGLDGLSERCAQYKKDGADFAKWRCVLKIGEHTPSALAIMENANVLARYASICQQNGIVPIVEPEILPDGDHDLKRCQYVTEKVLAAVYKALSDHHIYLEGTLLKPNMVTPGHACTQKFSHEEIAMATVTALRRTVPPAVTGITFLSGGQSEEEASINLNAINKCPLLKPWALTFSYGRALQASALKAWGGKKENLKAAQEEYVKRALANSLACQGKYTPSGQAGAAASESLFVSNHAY
Sequence of UniProt P31939 (P31939 whole entry, looked up): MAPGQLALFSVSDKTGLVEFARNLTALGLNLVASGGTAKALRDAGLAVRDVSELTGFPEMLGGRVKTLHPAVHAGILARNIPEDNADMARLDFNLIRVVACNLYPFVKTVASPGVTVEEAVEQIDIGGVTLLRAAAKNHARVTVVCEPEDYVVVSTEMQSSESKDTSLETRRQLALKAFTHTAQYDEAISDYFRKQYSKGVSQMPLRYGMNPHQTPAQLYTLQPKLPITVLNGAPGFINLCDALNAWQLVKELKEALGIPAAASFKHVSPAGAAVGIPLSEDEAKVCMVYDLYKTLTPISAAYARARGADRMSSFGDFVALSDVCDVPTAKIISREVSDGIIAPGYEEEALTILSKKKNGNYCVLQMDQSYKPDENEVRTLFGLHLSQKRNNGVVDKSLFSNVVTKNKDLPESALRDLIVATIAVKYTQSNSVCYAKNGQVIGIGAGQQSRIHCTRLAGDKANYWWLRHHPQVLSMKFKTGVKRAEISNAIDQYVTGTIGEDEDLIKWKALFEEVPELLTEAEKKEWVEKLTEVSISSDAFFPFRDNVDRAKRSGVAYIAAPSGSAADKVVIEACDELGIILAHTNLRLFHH
Sequence of UniProt Q6UXV4 (Q6UXV4 whole entry, looked up): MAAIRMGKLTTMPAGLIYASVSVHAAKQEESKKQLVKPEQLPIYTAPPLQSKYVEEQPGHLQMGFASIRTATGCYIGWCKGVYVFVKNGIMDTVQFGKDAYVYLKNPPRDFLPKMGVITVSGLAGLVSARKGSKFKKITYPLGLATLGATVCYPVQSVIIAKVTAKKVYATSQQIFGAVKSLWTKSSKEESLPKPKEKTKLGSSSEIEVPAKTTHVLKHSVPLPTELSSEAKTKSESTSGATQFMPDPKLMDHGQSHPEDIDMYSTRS

Row | Target | probe-labelled cysteine peptide fold change
1 | ATRX_P46100_1242_IKPVTENLVLSSHTGFCQSSGDEALSK (UniProt P46100) | -0.661
2 | ANKFY1_Q9P2R3_389_TPLHVSIMAGNEYVFSQLLQCK (UniProt Q9P2R3) | 0.15
3 | ALKBH3_Q96Q83_201_CPIIASLSFGATR (UniProt Q96Q83) | -0.104
4 | ANKHD1_Q8IWZ3_1716_GGCNITAIQDVTGAHIDVDK (UniProt Q8IWZ3) | 0.0508
5 | AIDA_Q96BJ3_69_IATCLELR (UniProt Q96BJ3) | -0.606
6 | ALG13_Q9NP73_86_ADLVISHAGAGSCLETLEK (UniProt Q9NP73) | -0.753
7 | ADNP2_Q6IQ32_220_CNANASSQDALMYHILTSDIHR (UniProt Q6IQ32) | 0.0124
8 | ATM_Q13315_2323_KLDASCAANNPSLK (UniProt Q13315) | -0.242
9 | ANLN_Q9NQW6_978_CQVNSSVEER (UniProt Q9NQW6) | 0.239
10 | ARFGEF1_Q9Y6D6_1729_QETSSLACGLR (UniProt Q9Y6D6) | 0.114
11 | ANAPC1_Q9H1A4_1630_LLVPVDVDTNTPCYALLEVTYK (UniProt Q9H1A4) | 0.155
12 | ANLN_Q9NQW6_1037_INLANCTSR (UniProt Q9NQW6) | -0.171
13 | ANKRD17_O75179_564_AGADIELGCSTPLMEAAQEGHLELVK (UniProt O75179) | -0.0606
14 | ALDH1B1_P30837_169_TIPMDGQHFCFTR (UniProt P30837) | -0.131
15 | ALDOA_P04075_178_YASICQQNGIVPIVEPEILPDGDHDLKR (UniProt P04075) | -0.12
16 | ALAD_P13716_75_CVLIFGVPSR (UniProt P13716) | 0.185

Row | Target | probe-labelled cysteine peptide fold change
17 | ATP6V1A_P38606_138_WDFTPCK (UniProt P38606) | -3.27
18 | AIP_O00170_122_HCCGVAQMR (UniProt O00170) | -2.09
19 | ADK_P55263_160_SLIANLAAANCYKK (UniProt P55263) | -1.01
20 | ALDH3A2_P51648_226_DCDLDIVCR (UniProt P51648) | -0.00592
21 | ARHGAP44_Q17R89_193_ADALREEMEEAANRVEICR (UniProt Q17R89) | -0.212
22 | APOOL_Q6UXV4_74_TATGCYIGWCK (UniProt Q6UXV4) | -1.75
23 | AKAP8_O43823_395_IQFACSVCK (UniProt O43823) | -0.348
24 | ATP5F1A_P25705_244_KLYCIYVAIGQK (UniProt P25705) | 0.236
25 | ATRX_P46100_235_WCAEGGNLICCDFCHNAFCK (UniProt P46100) | -0.0739
26 | AKR1B1_P15121_304_VCALLSCTSHK (UniProt P15121) | -2.08
27 | ADAR_P55265_851_CFNTLTNSFQPSLLGR (UniProt P55265) | 0.166
28 | ATIC_P31939_575_VVIEACDELGIILAHTNLR (UniProt P31939) | 0.126
29 | ALDH9A1_P49189_267_SPLIIFSDCDMNNAVK (UniProt P49189) | 0.2
30 | ARPC1B_O15143_227_VAWVSHDSTVCLADADKK (UniProt O15143) | -0.0807
31 | ACTR3B_Q9P1U1_408_DYEEYGPSICR (UniProt Q9P1U1) | 0.0944
